Measurements taken from PubChem BioAssay (NCATS).
Where “and” joins values, the source holds several entries; their conditions need not be identical. Equal entries are not always repeated. Records with an inconclusive call do not appear. Calls of active or inactive are those of the source. Unless noted, the call rests on the fitted dose curve; in most records, active means well fitted curve in the direction sought with a large enough effect; inconclusive means small, poorly fitted or top-dose-only effect, or another doubt; inactive means no such curve, though single readings can be large; an effect the other way counts as inactive or inconclusive.

What was measured:
[1] = molecular target: DNA repair nuclease/redox regulator APEX1 (Homo sapiens) (UniProt P27695); assay: qHTS Validation Assay for Inhibitors of the Human Apurinic/apyrimidinic Endonuclease 1 (APE1) (AID 1705;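 further: TAMRA fluorescence gain over two minutes as APE1 cuts a quenched THF abasic duplex; on the % scale 0 is the no-effect control and ±100 the full control effect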)
Procedure, shortened: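 Read-out: TAMRA fluorescence (525 nm ex, 598 nm em) from cleavage of a quenched THF abasic-site duplex, 50 nM final; activity taken as intensity change between third and first of three reads 60 s apart.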

[2] = Counterscreen for APE1 Inhibitors: Fluorescent Dye Displacement Validation Assay (AID 1707);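 further: plate controls were ThO with dsDNA and no compound for no effect and ThO without dsDNA for full effect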
Procedure, shortened: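 Reaction mixture of 250 nM Thiazole Orange and 50 nM double-stranded abasic-site DNA was dispensed, compounds were pin-transferred, and fluorescence was read at endpoint (480 nm ex, 540 nm em). Reduced fluorescence indicated dye displacement by DNA binding.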

[3] = molecular target: Endonuclease 4 (Escherichia coli (strain K12)) (UniProt P0A6C1); assay: Counterscreen for APE1 Inhibitors: qHTS Validation Assay for Inhibitors of Endonuclease IV (AID 1708); further: on the % scale 0 is the no-effect control and ±100 the full control effect
Procedure, shortened: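 Conditions: 2 nM enzyme, 50 nM TAMRA/BHQ-2 substrate, pH 7.5 Tris buffer with 2 mM MgCl2, RT. Compound preincubation 15 min; readout three fluorescence reads 60 s apart, third-minus-first.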

[4] = qHTS for differential inhibitors of proliferation of Plasmodium falciparum line 7G8 (AID 1815);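 further: parasite growth measured after three days of incubation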; further: potency means the concentration at half of the fitted maximal effect;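 on activity change, negative = inhibition: plate controls were vehicle wells for no effect and reference inhibitor wells for full effect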
[5] = qHTS for differential inhibitors of proliferation of Plasmodium falciparum line GB4 (AID 1816); conditions: Potency: Plasmodium falciparum GB4 proliferation inhibition;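 further: parasite growth measured after 72 h incubation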; further: potency means the concentration at half of the fitted maximal effect;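 on activity change, negative = inhibition: 0% = vehicle DMSO and -100% = reference inhibitor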
[6] = qHTS for differential inhibitors of proliferation of Plasmodium falciparum line 3D7 (AID 1876); further: potency means the concentration at half of the fitted maximal effect
[7] = qHTS for differential inhibitors of proliferation of Plasmodium falciparum line D10 (AID 1877);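 further: parasites grown with compound for 72 h before DNA staining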; further: potency means the concentration at half of the fitted maximal effect;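 on activity change, negative = inhibition: plate controls were vehicle wells for no effect and reference inhibitor wells for full effect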
[8] = qHTS for differential inhibitors of proliferation of Plasmodium falciparum line Dd2 (AID 1882); conditions: Potency: Plasmodium falciparum Dd2 proliferation inhibition; further: nearly all actives have a fitted effect of over 65% in size; further: potency means the concentration at half of the fitted maximal effect;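 on activity change, negative = inhibition: plate controls were DMSO vehicle for no effect and 0.29 µM artemisinin for full effect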
Procedure, shortened: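 SYBR Green DNA fluorescence (ex 485, em 535 nm) after overnight lysis quantifies parasite growth; compound exposure lasted 72 h at 37 C on infected red cells at 2.5% hematocrit, 0.3% parasitemia (final). Artemisinin 0.29 uM and vehicle wells define normalization.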

[9] = qHTS for differential inhibitors of proliferation of Plasmodium falciparum line W2 (AID 1883); conditions: Potency: Plasmodium falciparum W2 proliferation inhibition;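 further: parasites grown with compound for 72 h before lysis and staining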; further: potency means the concentration at half of the fitted maximal effect;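 on activity change, negative = inhibition: 0% = vehicle wells and -100% = control inhibitor wells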
[10] = qHTS for differential inhibitors of proliferation of Plasmodium falciparum line HB3 (AID 1886); conditions: Potency: Plasmodium falciparum HB3 proliferation inhibition;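 further: parasites grown with compound for 72 h before SYBR Green readout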; further: potency means the concentration at half of the fitted maximal effect;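 on activity change, negative = inhibition: plate controls were vehicle for no effect and reference inhibitor for full effect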
[11] = molecular target: Alpha-galactosidase A (Homo sapiens) (UniProt P06280); assay: Counterscreen for Glucocerebrosidase Inhibitors: qHTS Assay for Human alpha-Galactosidase at pH 4.5 (AID 992); further: 0% is about no effect
Procedure, shortened: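 Steps: enzyme (2 nM final), then compound across 0.7 nM to 77 uM, then 80 uM fluorogenic galactopyranoside substrate; incubate 20 min at room temperature; quench at pH 10; measure fluorescence at 365/440 nm.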

[12] = molecular target: alpha-glucosidase (Oryza sativa, rice) (UniProt Q653V4); assay: Counterscreen for Glucocerebrosidase Inhibitors: qHTS Assay for Rice alpha-Glucosidase at pH 5.0 (AID 997);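 further: 0% = full activity with enzyme and -100% = basal without enzyme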
Procedure, shortened: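 Endpoint fluorogenic assay at pH 5.0: compounds (0.7 nM to 77 uM) titrated against 4 nM rice enzyme and 400 uM 4-MU-alpha-glucoside for 20 min at room temperature; NaOH/glycine stop, read ex 365/em 440 nm, Hill-fitted AC50.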

[13] = qHTS Assay for Lipid Storage Modulators (AID 1519; calls by dose curve; on activity change, negative = inhibition: on the % scale 0 is the no-effect control and ±100 the full control effect); conditions: Drosophila S3 cells, BODIPY lipid droplet/cell ratio, laser cytometry, cells loaded with oleic acid
Procedure, shortened: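 Cells seeded at 5,000 per well were treated with compounds over a concentration series and loaded with oleic acid (400 uM, as added). Lipid droplet fluorescence (488 nm excitation, 500-530 nm channel) was read by laser-scanning cytometry and normalized to 20 uM Triacsin C.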

[14] = molecular target: Alpha-galactosidase (Coffea arabica) (UniProt Q42656); assay: Counterscreen for Glucocerebrosidase Inhibitors: qHTS Assay for Coffee Bean alpha-Galactosidase at pH 5.9 (AID 998);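 further: plate controls were uninhibited enzyme for no effect and no-enzyme basal signal for full effect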
Procedure, shortened: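 Enzyme 2 nM + cpd (0.7 nM–77 uM titration) + 4-MU-alpha-Gal 80 uM, pH 5.9 citrate/Tween-20, RT 20 min, NaOH/glycine stop pH 10, fluor 365/440. Normalized to no-enzyme and full-activity controls; Hill-fit AC50.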

[15] = qHTS Assay for Modulators of Human Peripheral Myelin Protein 22 (PMP22) Expression/Activity (AID 1967; active means well fitted curve in the direction sought with a large enough effect in the signal ratio; the % refers to the signal ratio;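 further: 0% = untreated cells and 100% end not stated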)
Procedure, shortened: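 Mouse MSC80 Schwann line, Pmp22 promoter–CBG68 reporter, EF-alpha–CBR internal control. 24h compound exposure, 37 °C/5% CO2, DMEM + 10% FBS. Readout: corrected green/red luminescence ratio, normalized to untreated cells; concentration-response curves fitted and classified.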

[16] = Cell Viability - LYMP2-024 (AID 988);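 further: plate controls were DMSO only for no effect and 92 µM tetraoctylammonium bromide for full effect; nearly all actives have a fitted effect of over 60% in size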
Procedure, shortened: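 qHTS cytotoxicity, human lymphoblastoid line, complete medium; 24 h cpd treatment, 37 C; CellTiter-Glo ATP luminescence readout; tetraoctylammonium bromide positive control; AC50 via Hill fit.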

[17] = Cell Viability - LYMP2-026 (AID 989); further: on the % scale 0 is the no-effect control and ±100 the full control effect; nearly all actives have a fitted effect of over 50% in size
Procedure, shortened: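 Cells are seeded at 2500 per well and held 5 hr at 37 C. Compounds are added in concentration series for 24 hr, then CellTiter-Glo reagent is applied and luminescence read.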

[18] = Cell Viability - LYMP1-002 - Assay at 24 hr (AID 993); further: on the % scale 0 is the no-effect control and ±100 the full control effect
Procedure, shortened: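 Acute toxicity is measured as concentration-dependent loss of cellular ATP in a human lymphoblastoid line (Coriell LYMP1-002) after 24 h treatment in complete medium. ATP is quantified by luciferase luminescence and AC50 derived by Hill modelling.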

[19] = Cell Viability - LYMP1-002 - Assay at 40 hr (AID 994);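 further: 0% = DMSO only and full inhibition = 92 µM tetraoctylammonium bromide; nearly all actives have a fitted effect of over 60% in size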
Procedure, shortened: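 Cells are plated at 2500 per well and rested 5 hr at 37 C. Compounds are added and incubated 40 hr at 37 C. CellTiter-Glo reagent is added for 30 min at room temperature before luminescence is read.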

[20] = measured here: cell count channel max response
[21] = measured here: lipid channel max response

Chain of Alpha-galactosidase (Coffea arabica) (Q42656 whole entry, looked up): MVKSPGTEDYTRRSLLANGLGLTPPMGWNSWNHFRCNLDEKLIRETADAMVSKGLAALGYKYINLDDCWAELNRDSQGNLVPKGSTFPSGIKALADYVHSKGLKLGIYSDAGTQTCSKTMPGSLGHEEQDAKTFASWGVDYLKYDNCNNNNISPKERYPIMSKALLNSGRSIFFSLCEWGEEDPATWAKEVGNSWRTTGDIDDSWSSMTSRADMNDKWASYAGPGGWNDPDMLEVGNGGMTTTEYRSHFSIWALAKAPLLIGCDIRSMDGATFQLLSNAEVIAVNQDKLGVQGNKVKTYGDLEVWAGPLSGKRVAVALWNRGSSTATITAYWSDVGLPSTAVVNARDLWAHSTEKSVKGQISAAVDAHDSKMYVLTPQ
Chain of Alpha-galactosidase A (Homo sapiens) (P06280 whole entry, looked up): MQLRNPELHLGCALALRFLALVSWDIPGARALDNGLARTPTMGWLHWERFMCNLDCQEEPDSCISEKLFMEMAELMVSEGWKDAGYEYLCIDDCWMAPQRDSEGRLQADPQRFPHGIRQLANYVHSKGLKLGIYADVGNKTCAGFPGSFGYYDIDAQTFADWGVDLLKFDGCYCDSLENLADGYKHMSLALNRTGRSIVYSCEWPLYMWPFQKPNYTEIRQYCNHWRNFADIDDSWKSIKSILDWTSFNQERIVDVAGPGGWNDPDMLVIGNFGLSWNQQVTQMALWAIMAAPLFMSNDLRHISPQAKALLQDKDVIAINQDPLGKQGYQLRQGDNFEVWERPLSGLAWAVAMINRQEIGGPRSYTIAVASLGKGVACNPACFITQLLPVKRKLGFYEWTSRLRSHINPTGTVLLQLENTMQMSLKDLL
Chain of DNA repair nuclease/redox regulator APEX1 (Homo sapiens) (P27695 whole entry, looked up): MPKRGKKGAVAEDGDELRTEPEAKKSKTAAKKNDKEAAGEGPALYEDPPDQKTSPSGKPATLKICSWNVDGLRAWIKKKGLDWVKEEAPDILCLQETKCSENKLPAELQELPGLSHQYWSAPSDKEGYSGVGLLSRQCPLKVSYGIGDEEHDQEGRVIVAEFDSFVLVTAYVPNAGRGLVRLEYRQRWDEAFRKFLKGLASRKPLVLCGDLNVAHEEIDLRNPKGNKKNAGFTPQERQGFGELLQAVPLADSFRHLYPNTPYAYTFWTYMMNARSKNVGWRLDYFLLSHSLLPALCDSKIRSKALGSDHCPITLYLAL

CC1(C(=O)O)C2CCC(O2)C1(C)C(=O)O (centres undefined)
active: Potency [4] 3.55 µM | Potency [5] 3.16 µM | Potency [6] 2.24 µM | Potency [7] 1.58 µM | Potency [8] 5.01 µM | Potency [9] 1.12 µM | Potency [10] 2.24 µM
inactive: Potency [1] | Potency [2] | Potency [3]

NC(=O)CI
inactive: outcome [11] | outcome [12] | Potency [1] | Potency [2] | Potency [3] | Potency [4] | Potency [5] | Potency [6] | Potency [7] | Potency [8] | Potency [9] | Potency [10]

CCCCCCC(C)(C)c1ccc([C@@H]2C[C@H](O)CC[C@H]2CCCO)c(O)c1
active: Potency [4] 1.78 µM | Potency [5] 2.24 µM | Potency [6] 5.01 µM | Potency [7] 7.94 µM | Potency [8] 4.47 µM | Potency [9] 2.24 µM | Potency [10] 2.82 µM
8.54%: max response [13, 20]
inactive: activity change, negative = inhibition ([13]; at 57.5 µM (top of the series)) -5.44% | Potency [2]
2.73%: max response [13, 21]

Clc1ccc(Cl)cc1
8.86%: max response [13, 20]
inactive: activity change, negative = inhibition ([13]; at 57.5 µM (top of the series)) 0.214%
11.5%: max response [13, 21]

ClC1C(Cl)C(Cl)C(Cl)C(Cl)C1Cl (centres undefined)
20.6%: max response [13, 21]
inactive: activity change, negative = inhibition ([13]; at 57.5 µM (top of the series)) 9.37%
11.2%: max response [13, 20]

COc1ccc(OC)c(C(O)C(C)N)c1 (centres undefined)
25.1% and 26.8%: max response [13, 21]
inactive: activity change, negative = inhibition ([13]; at 57.5 µM (top of the series)) 12.3% and -2.22% | Potency [1] | Potency [2] | Potency [3] | Potency [4] | Potency [5] | Potency [6] | Potency [7] | Potency [8] | Potency [10]
8.8% and 28.9%: max response [13, 20]

CCCC(C)C1(CC)C(=O)NC(=O)NC1=O (centres undefined)
-3.32%: max response [13, 21]
inactive: activity change, negative = inhibition ([13]; at 57.5 µM (top of the series)) 5.49%
-11.5%: max response [13, 20]

C[N+](C)(C)CCOC(=O)CBr
inactive: outcome [11] | outcome [12] | outcome [14] | Potency [1] | Potency [2] | Potency [3] | Potency [4] | Potency [5] | Potency [6] | Potency [7] | Potency [8] | Potency [9] | Potency [10] | outcome [15]

NC(Cc1ccc(N(CCCl)CCCl)cc1)C(=O)O (centres undefined)
17.5%: max response [13, 20]
active: Potency [4] 10 µM | Potency [5] 11.2 µM | Potency [6] 10 µM | Potency [7] 12.6 µM | Potency [9] 10 µM | Potency [10] 12.6 µM
28.4%: max response [13, 21]
inactive: activity change, negative = inhibition ([13]; at 57.5 µM (top of the series)) 5.85% | Potency [1] | Potency [2] | Potency [3]

CCS(=O)(=O)Nc1cccc(C(=C2CCCCC2)c2cnc[nH]2)c1
58%: max response [13, 21]
inactive: outcome [11] | outcome [12] | outcome [14] | activity change, negative = inhibition ([13]; at 57.5 µM (top of the series)) 1.44% | Potency [1] | Potency [2]
56.8%: max response [13, 20]
active: Potency [4] 7.08 µM | Potency [5] 12.6 µM | Potency [6] 11.2 µM | Potency [7] 14.1 µM | Potency [8] 10 µM | Potency [9] 8.91 µM | Potency [10] 12.6 µM

C[C@]12Cc3cn4c(nc3C=C1CCC1C2CC[C@@]2(C)[C@H]1CC[C@@]2(O)C#N)nc1ccccc14 (some centres undefined)
active: Potency [4] 1.26 µM | Potency [5] 3.16 µM | Potency [6] 2.82 µM | Potency [7] 5.01 µM | Potency [8] 3.55 µM | Potency [9] 2.82 µM | Potency [10] 5.62 µM
inactive: Potency [1] | Potency [2] | Potency [3]

CCC1(C)CC(=O)NC(=O)C1
-9.15%: max response [13, 21]
-7.91%: max response [13, 20]
inactive: activity change, negative = inhibition ([13]; at 25.7 µM (top of the series)) -1.02%

C[N+]1(C)CCC(OC(=O)C(c2ccccc2)c2ccccc2)CC1
active: Potency [4] 8.91 µM | Potency [5] 12.6 µM | Potency [6] 3.16 µM | Potency [7] 7.08 µM | Potency [9] 3.98 µM | Potency [10] 7.94 µM
inactive: outcome [14] | activity change, negative = inhibition ([13]; at 57.5 µM (top of the series)) -1.55% and -0.573% | Potency [1] | Potency [2] | Potency [3]
1.6% and -18%: max response [13, 21]
3.78% and -17.3%: max response [13, 20]

O=C/C=C/c1ccccc1
inactive: Potency [16] | Potency [17] | Potency [18] | Potency [19]

O=C(O)C(Cl)(Cl)Cl
inactive: Potency [16] | Potency [17] | Potency [18] | Potency [19]
